Results filed as inconclusive are left out. Some structures have more than one record in an assay (separate samples or runs), and their calls can disagree. Active and inactive are the calls of the source. How the source made its calls, unless noted: active means hit-call score of the fitted dose curve at least 0.9, where 1 is the maximum; inconclusive means response in the unintended direction; inactive means score below 0.9.
Assays:
[1] = molecular target: Hepatocyte nuclear factor 3-beta (Homo sapiens) (UniProt Q9Y261); assay: ATG_FoxA2_CIS: Attagene CIS-FACTORIAL HepG2 Assay for human Forkhead box A2 (FOXA2) (AID 2282942; active means hit-call score of the fitted dose curve at least 0.9, where 1 is the maximum; inactive means score below 0.9); settings: HepG2 cis-reporter transcription factor activity, 24 h; actives raise or lower the signal
Hepatocyte nuclear factor 3-beta (Homo sapiens), sequence (Q9Y261 whole entry, looked up): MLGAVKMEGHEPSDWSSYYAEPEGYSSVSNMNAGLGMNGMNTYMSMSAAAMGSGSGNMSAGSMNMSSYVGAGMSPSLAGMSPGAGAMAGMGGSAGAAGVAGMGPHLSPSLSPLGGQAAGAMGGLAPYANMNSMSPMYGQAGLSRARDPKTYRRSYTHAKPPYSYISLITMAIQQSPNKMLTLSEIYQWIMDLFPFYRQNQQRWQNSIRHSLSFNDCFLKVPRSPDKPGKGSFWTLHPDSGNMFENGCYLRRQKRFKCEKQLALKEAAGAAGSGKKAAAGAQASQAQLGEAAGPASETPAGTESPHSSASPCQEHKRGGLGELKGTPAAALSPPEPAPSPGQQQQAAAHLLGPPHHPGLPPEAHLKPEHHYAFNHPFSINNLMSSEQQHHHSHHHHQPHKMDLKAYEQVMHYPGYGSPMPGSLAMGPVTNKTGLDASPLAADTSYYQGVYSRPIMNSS
In short: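 Readout: fluorescent reporter transcripts resolved by capillary electrophoresis after RT-PCR. Transiently transfected HepG2, 24 h compound exposure, endogenous TF activity at cis promoter elements. Gain or loss of signal fitted relative to DMSO.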

[2] = ATG_RORE_CIS: Attagene CIS-FACTORIAL HepG2 Assay for human RAR-related Orphan Receptor Element (RORE) (AID 2282959; active means hit-call score of the fitted dose curve at least 0.9, where 1 is the maximum; inactive means score below 0.9); settings: HepG2 Attagene cis-factorial RORE reporter, mRNA; actives raise or lower the signal
In short: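 Readout: fluorescent reporter mRNA by RT-PCR plus capillary electrophoresis, 24 h after dosing transfected HepG2 cells. Endogenous transcription factor activity on a cis promoter element is measured. Gain or loss of signal fitted against DMSO.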

[3] = ATG_TGFb_CIS: Attagene CIS-FACTORIAL HepG2 Assay for human Transforming Growth Factor (TGF) (AID 2282967; active means hit-call score of the fitted dose curve at least 0.9, where 1 is the maximum; inactive means score below 0.9); settings: HepG2 Attagene CIS TGFb reporter, mRNA transcription; actives raise or lower the signal
In short: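 Transcript-level reporter readout: HepG2 transfectants, 24 h exposure, RNA to cDNA, reporter-specific PCR, fluorescent primer extension, capillary sizing against ROX standards. Gain- or loss-of-signal relative to DMSO.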

[4] = ATG_M_32_TRANS: Attagene TRANS-FACTORIAL HepG2 Assay for M32 Transcription Factor (Internal Marker) (AID 2282984); settings: HepG2 Attagene TRANS M32 internal marker reporter;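 further: transcript level of a background control reporter unit measured by RT-PCR and capillary electrophoresis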
In short: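 Fluorescence-detected mRNA induction, HepG2 liver cells, 24 h after dosing. Multiple GAL4-UAS reporter units introduced by transient transfection; background-control endpoint analysed for gain of signal against DMSO.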

[5] = molecular target: Nuclear receptor subfamily 4 group A member 2 (Homo sapiens) (UniProt P43354); assay: ATG_NURR1_TRANS: Attagene TRANS-FACTORIAL HepG2 Assay for human Nuclear Receptor Related Protein 1 (NURR1) (AID 2282985); settings: HepG2 Attagene TRANS reporter, mRNA readout
Nuclear receptor subfamily 4 group A member 2 (Homo sapiens), sequence (P43354 whole entry, looked up, the tested form may be a part): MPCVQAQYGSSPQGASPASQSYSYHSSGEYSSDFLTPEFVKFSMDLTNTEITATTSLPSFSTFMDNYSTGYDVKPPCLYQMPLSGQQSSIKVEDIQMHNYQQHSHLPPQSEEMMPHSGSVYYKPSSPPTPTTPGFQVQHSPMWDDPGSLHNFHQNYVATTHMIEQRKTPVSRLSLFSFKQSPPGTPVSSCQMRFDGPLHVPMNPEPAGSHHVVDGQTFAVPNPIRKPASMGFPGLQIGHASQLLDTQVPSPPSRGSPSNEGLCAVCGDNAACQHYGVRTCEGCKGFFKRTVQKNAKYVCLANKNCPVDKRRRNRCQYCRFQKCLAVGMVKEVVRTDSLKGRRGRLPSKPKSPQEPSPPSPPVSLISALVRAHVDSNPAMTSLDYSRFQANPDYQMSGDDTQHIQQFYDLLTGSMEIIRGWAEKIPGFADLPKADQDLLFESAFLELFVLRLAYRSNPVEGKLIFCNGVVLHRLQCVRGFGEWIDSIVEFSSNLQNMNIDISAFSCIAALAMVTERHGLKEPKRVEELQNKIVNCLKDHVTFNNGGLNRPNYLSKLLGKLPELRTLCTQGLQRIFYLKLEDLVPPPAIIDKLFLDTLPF
In short: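 Chimeric NR-Gal4 proteins were expressed in human HepG2 cells bearing GAL4-UAS reporter units, and induced reporter mRNA was quantified 24 h post-dosing by RT-PCR and capillary electrophoresis.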

[6] = molecular target: Nuclear respiratory factor 1 (Homo sapiens) (UniProt Q16656); assay: ATG_NRF1_CIS: Attagene CIS-FACTORIAL HepG2 Assay for human Nuclear Respiratory Factor 1 (NRF1) Orphan Gene (AID 2282987; active means hit-call score of the fitted dose curve at least 0.9, where 1 is the maximum; inactive means score below 0.9); settings: HepG2 NRF1 cis-element reporter, Attagene multiplex; actives raise or lower the signal
Nuclear respiratory factor 1 (Homo sapiens), sequence (Q16656 whole entry, looked up): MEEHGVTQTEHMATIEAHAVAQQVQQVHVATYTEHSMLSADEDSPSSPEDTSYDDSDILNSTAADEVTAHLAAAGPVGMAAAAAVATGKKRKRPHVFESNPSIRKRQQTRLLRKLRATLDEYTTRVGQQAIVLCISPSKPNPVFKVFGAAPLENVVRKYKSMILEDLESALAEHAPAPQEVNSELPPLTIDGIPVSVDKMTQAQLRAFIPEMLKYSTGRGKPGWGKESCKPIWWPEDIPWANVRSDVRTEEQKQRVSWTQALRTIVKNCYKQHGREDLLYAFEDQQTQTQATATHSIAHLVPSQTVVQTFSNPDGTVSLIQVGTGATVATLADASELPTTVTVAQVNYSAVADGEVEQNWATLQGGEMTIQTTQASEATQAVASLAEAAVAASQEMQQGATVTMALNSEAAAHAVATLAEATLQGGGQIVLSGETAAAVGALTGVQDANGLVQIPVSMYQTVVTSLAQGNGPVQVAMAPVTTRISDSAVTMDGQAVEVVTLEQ
In short: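 Endogenous NRF1-driven reporter transcription measured in transiently transfected human HepG2 liver cells. Readout: reporter mRNA by RT-PCR and capillary electrophoresis with fluorescence detection, 24 h post-dosing. Gain or loss of signal fitted relative to DMSO baseline.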

[7] = molecular target: Retinoic acid receptor RXR-alpha (Homo sapiens) (UniProt P19793); assay: ATG_RXRa_TRANS: Attagene TRANS-FACTORIAL HepG2 Assay for human Retinoid X Receptor alpha (RXRa) (AID 2283012)
Retinoic acid receptor RXR-alpha (Homo sapiens), sequence (P19793 whole entry, looked up, the tested form may be a part): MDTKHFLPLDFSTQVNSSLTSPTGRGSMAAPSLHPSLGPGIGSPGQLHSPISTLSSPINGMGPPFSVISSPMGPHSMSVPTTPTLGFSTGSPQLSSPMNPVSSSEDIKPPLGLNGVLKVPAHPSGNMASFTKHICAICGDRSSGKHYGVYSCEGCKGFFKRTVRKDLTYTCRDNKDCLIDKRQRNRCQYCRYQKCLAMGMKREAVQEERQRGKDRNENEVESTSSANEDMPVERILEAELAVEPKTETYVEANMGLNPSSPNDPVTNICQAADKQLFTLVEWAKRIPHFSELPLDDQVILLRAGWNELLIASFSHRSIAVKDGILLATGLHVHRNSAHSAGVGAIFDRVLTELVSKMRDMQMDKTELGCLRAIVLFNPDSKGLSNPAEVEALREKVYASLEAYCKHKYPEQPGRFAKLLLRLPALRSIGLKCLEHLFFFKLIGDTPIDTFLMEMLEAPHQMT
In short: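 Read-out: fluorescent reporter-transcript fragments quantified by capillary electrophoresis after RT-PCR. Transiently transfected HepG2 cells carrying GAL4-UAS reporters and NR-GAL4 chimeras were exposed to chemical for 24 h; activity scored as increase over DMSO.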

[8] = molecular target: human Retinoid X Receptor beta (RXRb), RXRB (gene 6257) (UniProt P28702); assay: ATG_RXRb_TRANS: Attagene TRANS-FACTORIAL HepG2 Assay for human Retinoid X Receptor beta (RXRb) (AID 2283013)
human Retinoid X Receptor beta (RXRb), RXRB (gene 6257), sequence (P28702 whole entry, looked up, the tested form may be a part): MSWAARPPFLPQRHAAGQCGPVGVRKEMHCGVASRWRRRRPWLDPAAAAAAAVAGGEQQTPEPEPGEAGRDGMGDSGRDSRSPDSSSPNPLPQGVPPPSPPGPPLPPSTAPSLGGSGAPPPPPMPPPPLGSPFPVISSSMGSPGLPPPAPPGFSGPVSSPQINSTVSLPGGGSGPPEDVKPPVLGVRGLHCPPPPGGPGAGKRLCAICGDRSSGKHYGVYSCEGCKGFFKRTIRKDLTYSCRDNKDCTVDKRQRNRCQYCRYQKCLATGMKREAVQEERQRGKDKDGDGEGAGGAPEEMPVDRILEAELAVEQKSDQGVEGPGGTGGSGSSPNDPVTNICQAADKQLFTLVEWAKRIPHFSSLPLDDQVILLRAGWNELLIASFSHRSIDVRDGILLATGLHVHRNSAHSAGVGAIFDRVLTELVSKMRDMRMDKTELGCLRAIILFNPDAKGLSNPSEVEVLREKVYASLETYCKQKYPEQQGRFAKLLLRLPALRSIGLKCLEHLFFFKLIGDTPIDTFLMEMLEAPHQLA
In short: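 Read-out: reporter mRNA induction via RT-PCR plus capillary electrophoresis fluorescence, analysed as signal increase relative to DMSO. Cells were human HepG2, transiently transfected with GAL4-UAS reporter constructs and chimeric receptor-Gal4 fusions, dosed for 24 h.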

[9] = TOX21_p53_BLA_p2_viability: Viability Assessment in the Tox21 HCT-116 p53 Agonism Beta-lactamase Assay, Phase 2 (AID 2283591);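 further: compound exposure lasted 16 h at 37 °C; actives lower the ATP signal meaning cytotoxicity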
In short: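 HCT-116 p53-bla cells (4000/well) rested 5 h at 37C, then received compounds in DMSO (217-fold dilution) for 16 h at 37C, 5% CO2. After the CCF4 read, CellTiter-Glo was added; ATP luminescence was read after 30 min at room temperature.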

[10] = molecular target: Cellular tumor antigen p53 (Homo sapiens) (UniProt P04637); assay: TOX21_p53_BLA_p3_ratio: Tox21 HCT-116 p53 Agonism Beta-lactamase Assay, Ratio, Phase 3 (AID 2283596)
Cellular tumor antigen p53 (Homo sapiens), sequence (P04637 whole entry, looked up): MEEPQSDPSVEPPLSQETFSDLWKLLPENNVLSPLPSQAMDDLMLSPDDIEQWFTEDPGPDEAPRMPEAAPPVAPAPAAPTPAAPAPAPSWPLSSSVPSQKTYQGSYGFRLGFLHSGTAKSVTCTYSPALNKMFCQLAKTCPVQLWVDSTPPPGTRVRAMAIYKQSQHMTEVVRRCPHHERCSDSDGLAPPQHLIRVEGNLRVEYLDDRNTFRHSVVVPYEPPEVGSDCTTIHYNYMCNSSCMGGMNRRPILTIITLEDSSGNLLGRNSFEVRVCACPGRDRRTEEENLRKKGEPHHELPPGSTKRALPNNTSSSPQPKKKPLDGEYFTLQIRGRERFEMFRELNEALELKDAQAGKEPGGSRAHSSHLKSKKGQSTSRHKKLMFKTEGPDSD
In short: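 Cells were seeded at 4000/well, rested 5 h at 37C, then dosed with DMSO compound solutions (217-fold dilution) for 16 h. CCF4-AM substrate was loaded for 2 h at room temperature, and the 460/530 nm emission ratio was fitted for gain of signal versus DMSO.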

[11] = TOX21_p53_BLA_p4_viability: Viability Assessment in the Tox21 HCT-116 p53 Agonism Beta-lactamase Assay, Phase 4 (AID 2283597);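 further: hits lower the luminescence signal meaning cytotoxicity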
In short: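 In this multiplexed secondary endpoint, HCT116 cells (4000 per well, compound at 5 h, 16 h treatment) received CellTiter-Glo after the beta-lactamase read. Luminescence after 30 min RT reflects ATP, and falling signal marks cytotoxicity.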

[12] = TOX21_p53_BLA_p5_viability: Viability Assessment in the Tox21 HCT-116 p53 Agonism Beta-lactamase Assay, Phase 5 (AID 2283600)
In short: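 Here cell health was gauged by ATP levels in wells holding 4000 cells, each treated 16 h with DMSO-delivered compounds at 217-fold dilution; reduced luminescence marked toxicity.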

[13] = ATG_GAL4_TRANS: Attagene TRANS-FACTORIAL HepG2 Assay for GAL4 (Internal Marker) (AID 2282976); settings: HepG2 Attagene TRANS GAL4 internal marker reporter
In short: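 Liver HepG2 line bearing multiplexed GAL4-UAS reporter constructs; 24 h chemical treatment. Transcripts were quantified as fluorescent fragments on capillary electrophoresis after RT-PCR and HpaI cut, with activity fitted upward from DMSO.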

[14] = molecular target: Hepatocyte nuclear factor 4-alpha (Homo sapiens) (UniProt P41235); assay: ATG_HNF4a_TRANS: Attagene TRANS-FACTORIAL HepG2 Assay for human Hepatocyte Nuclear Factor 4 alpha (HNF4a) (AID 2282982); settings: HepG2 HNF4a transactivation reporter, mRNA readout
Hepatocyte nuclear factor 4-alpha (Homo sapiens), sequence (P41235 whole entry, looked up, the tested form may be a part): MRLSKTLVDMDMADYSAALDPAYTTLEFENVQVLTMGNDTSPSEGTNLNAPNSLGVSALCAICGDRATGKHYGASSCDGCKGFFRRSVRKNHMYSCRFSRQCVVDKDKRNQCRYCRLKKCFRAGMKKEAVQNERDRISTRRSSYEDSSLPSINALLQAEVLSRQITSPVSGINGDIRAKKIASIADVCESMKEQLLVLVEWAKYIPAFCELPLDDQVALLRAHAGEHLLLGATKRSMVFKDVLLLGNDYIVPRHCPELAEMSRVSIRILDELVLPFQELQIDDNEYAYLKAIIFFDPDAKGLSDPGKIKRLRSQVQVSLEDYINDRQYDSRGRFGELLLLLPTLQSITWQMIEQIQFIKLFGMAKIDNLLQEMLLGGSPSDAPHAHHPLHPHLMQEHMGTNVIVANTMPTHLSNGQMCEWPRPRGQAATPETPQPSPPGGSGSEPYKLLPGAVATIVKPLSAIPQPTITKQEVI
In short: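 Using HepG2 liver cells transfected with GAL4-UAS reporter units, chemical-induced mRNA increases were assessed after 24 hours. Fluorescent RT-PCR fragments were separated by capillary electrophoresis and compared with DMSO negative controls.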

[15] = ATG_NF_kB_CIS: Attagene CIS-FACTORIAL HepG2 Assay for human Nuclear Factor Kappa B (NF-kB) (AID 2282991; active means hit-call score of the fitted dose curve at least 0.9, where 1 is the maximum; inactive means score below 0.9); settings: HepG2 Attagene cis-factorial NF-kB reporter mRNA; actives raise or lower the signal
In short: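 Read-out: reporter transcript levels quantified by RT-PCR plus capillary electrophoresis of 6-FAM-labelled, HpaI-cut fragments. Transfected HepG2 cells, 24 h compound exposure, endogenous NF-kB-driven cis element; gain or loss scored versus DMSO.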

[16] = molecular target: Cellular tumor antigen p53 (Homo sapiens) (UniProt P04637); assay: TOX21_p53_BLA_p2_ratio: Tox21 HCT-116 p53 Agonism Beta-lactamase Assay, Ratio, Phase 2 (AID 2283592)
In short: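 DMSO-normalized, positive-direction endpoint derived from the 460 nm/530 nm FRET ratio in HCT116 p53 beta-lactamase reporter cells exposed 16 h at 37C and loaded with CCF4-AM for 2 h.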

[17] = molecular target: Cellular tumor antigen p53 (Homo sapiens) (UniProt P04637); assay: TOX21_p53_BLA_p5_ratio: Tox21 HCT-116 p53 Agonism Beta-lactamase Assay, Ratio, Phase 5 (AID 2283599)
In short: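 HCT-116 cells carrying a p53-inducible beta-lactamase reporter were seeded at 4000 cells/well and dosed after 5 h with compound in DMSO (217-fold dilution). After 16 h at 37C, CCF4-AM substrate was added for 2 h, and the 460/530 nm emission ratio was scored as gain-of-signal versus DMSO.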

[18] = molecular target: Cellular tumor antigen p53 (Homo sapiens) (UniProt P04637); assay: TOX21_p53_BLA_p4_ratio: Tox21 HCT-116 p53 Agonism Beta-lactamase Assay, Ratio, Phase 4 (AID 2283601)
In short: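 HCT116 cells carrying an inducible beta-lactamase reporter were plated at 4000 cells/well, rested 5 h, then exposed to compounds in DMSO (217-fold dilution) for 16 h at 37C. CCF4-AM substrate was loaded 2 h at room temperature; 460/530 nm emission ratio scored gain-of-signal versus DMSO.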

[19] = molecular target: Hepatocyte nuclear factor 6 (Homo sapiens) (UniProt Q9UBC0); assay: ATG_HNF6_CIS: Attagene CIS-FACTORIAL HepG2 Assay for human Hepatocyte Nuclear Factor 6 (HNF6) (AID 2282952; active means hit-call score of the fitted dose curve at least 0.9, where 1 is the maximum; inactive means score below 0.9); settings: HepG2 Attagene cis-factorial HNF6 reporter transcription; actives raise or lower the signal
Hepatocyte nuclear factor 6 (Homo sapiens), sequence (Q9UBC0 whole entry, looked up, the tested form may be a part): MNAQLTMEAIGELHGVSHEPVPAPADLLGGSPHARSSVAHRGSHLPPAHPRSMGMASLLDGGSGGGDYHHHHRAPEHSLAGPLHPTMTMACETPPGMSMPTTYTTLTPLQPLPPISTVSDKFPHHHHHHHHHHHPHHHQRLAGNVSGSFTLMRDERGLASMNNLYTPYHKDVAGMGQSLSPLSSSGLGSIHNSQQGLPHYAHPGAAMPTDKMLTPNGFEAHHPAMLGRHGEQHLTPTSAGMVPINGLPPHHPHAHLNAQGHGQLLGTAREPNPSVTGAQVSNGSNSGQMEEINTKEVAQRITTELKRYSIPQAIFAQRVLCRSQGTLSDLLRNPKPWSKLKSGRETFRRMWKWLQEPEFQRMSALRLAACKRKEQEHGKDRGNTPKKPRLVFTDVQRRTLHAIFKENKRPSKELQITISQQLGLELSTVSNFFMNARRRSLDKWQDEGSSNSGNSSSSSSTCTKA
In short: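 Twenty-four-hour chemical treatment of reporter-transfected HepG2 cells precedes RNA isolation, DNase-treated reverse transcription and PCR of reporter sequences. Labelled fragments are sized by capillary electrophoresis and fitted bidirectionally versus DMSO.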

[20] = molecular target: human Thyroid Receptor alpha (THRa1), THRA (gene 7067) (UniProt P10827); assay: ATG_THRa1_TRANS: Attagene TRANS-FACTORIAL HepG2 Assay for human Thyroid Receptor alpha (THRa1) (AID 2283014)
human Thyroid Receptor alpha (THRa1), THRA (gene 7067), sequence (P10827 whole entry, looked up, the tested form may be a part): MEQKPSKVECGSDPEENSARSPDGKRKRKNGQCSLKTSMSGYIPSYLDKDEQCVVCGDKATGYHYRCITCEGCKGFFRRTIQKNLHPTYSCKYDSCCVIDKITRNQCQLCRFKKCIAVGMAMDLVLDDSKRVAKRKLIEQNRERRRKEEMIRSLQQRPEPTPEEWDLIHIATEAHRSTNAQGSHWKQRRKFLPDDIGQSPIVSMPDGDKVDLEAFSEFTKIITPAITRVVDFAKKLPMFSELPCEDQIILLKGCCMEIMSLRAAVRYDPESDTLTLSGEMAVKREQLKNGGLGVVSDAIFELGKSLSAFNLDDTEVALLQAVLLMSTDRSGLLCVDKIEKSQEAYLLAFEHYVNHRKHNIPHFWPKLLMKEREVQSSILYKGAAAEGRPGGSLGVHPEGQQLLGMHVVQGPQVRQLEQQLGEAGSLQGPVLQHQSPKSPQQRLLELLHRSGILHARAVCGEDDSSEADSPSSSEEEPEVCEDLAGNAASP
In short: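 Measured here is mRNA from a GAL4-UAS reporter in transfected HepG2 cells carrying a Gal4-fused receptor, 24 h post-dose. DMSO served as negative control and baseline.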

Measured: AC50

CN(C)Cc1cc(C(C)(C)C)c(O)c(C(C)(C)C)c1
inactive: [1] | [2] | [3] | [4] | [6] | [9] | [10] | [11] | [12]
active: [5] 29.1 µM | [7] 22.9 µM | [8] 1.67 µM

CCCOCCC
inactive: [13] | [14] | [5] | [6] | [15] | [8] | [9] | [16] | [11] | [17] | [18]

Oc1ccc(Cl)cc1C1CCCC1
active: [19] 55.6 µM | [5] 8.65 µM | [6] 44.1 µM | [7] 17.6 µM | [8] 3.12 µM | [11] 66.6 µM | [18] 55.6 µM
inactive: [1] | [3] | [14] | [4] | [15] | [20] | [9] | [16] | [10] | [17] | [12]

CC1=C(CC(=O)O)c2cc(F)ccc2/C1=C\c1ccc(S(C)=O)cc1 (stereo unspecified)
inactive: [19] | [3] | [4] | [5] | [6] | [15] | [7] | [8] | [20] | [9] | [11] | [17] | [12]

Cc1cc(C)c(S(=O)(=O)O)cc1N=Nc1cc(S(=O)(=O)O)c2ccccc2c1O
inactive: [1] | [19] | [2] | [3] | [13] | [14] | [4] | [8] | [20] | [9] | [16] | [10] | [12] | [18]

CCCC(=O)OC/C=C(\C)CCC=C(C)C
inactive: [19] | [3] | [13] | [14] | [4] | [5] | [15] | [7] | [8] | [20]

CNC[C@H](O)[C@@H](O)[C@H](O)[C@H](O)CO
inactive: [1] | [2] | [4] | [6] | [15] | [9] | [16] | [10] | [17] | [12] | [18]

C=CCOC(=O)C(=C)C
inactive: [1] | [3] | [13] | [14] | [6] | [8] | [16] | [10] | [11] | [18]

CC(C)CC(=O)O
inactive: [1] | [19] | [3] | [13] | [14] | [6] | [15] | [9] | [10] | [11] | [17] | [18]

CC(C)(C)NC(=O)[C@@H]1CN(Cc2cccnc2)CCN1C[C@@H](O)C[C@@H](Cc1ccccc1)C(=O)N[C@H]1c2ccccc2C[C@H]1O
inactive: [5] | [6] | [7] | [8] | [20] | [16] | [10] | [11] | [17]
active: [9] 36.3 µM | [16] 40.8 µM | [11] 33.2 µM | [17] 43.8 µM | [12] 37.5 µM | [18] 39.8 µM

Reference: PubChem BioAssay (EPA / NIEHS)
